# Measurements as given in PubChem BioAssay AID540256 (National Center for Advancing Translational Sciences (NCATS), 2011).
# Hit rate of the full screen: of about 300,000 compounds, about 3,700 (1.2%) were called active. Where a call stands in place of a potency, no number is given. Roughly 20% stayed inconclusive and do not appear here. The call rests on the fitted dose curve; tested in HEK293 cells. Many of the other results were omitted from the sample, so actives are more common in it than they were.
# Assay: qHTS for Inhibitors of binding or entry into cells for Lassa Virus; further: nearly all actives have a fitted effect of over 50% in size
# Settings: Lassa virus pseudotype entry inhibition, cell reporter; series mostly up to 37.9 µM
# Potency means the concentration at half of the fitted maximal effect.
row,Compound,Potency
1,Cc1ccsc1C(=O)OCC(=O)c1cc(C)n(CC2CCCO2)c1C (configuration not stated),2.59 µM (active)
2,CN(CCc1ccccn1)C1CCCN(S(=O)(=O)c2ccccc2Cl)C1 (configuration not stated),inactive
3,NC1=NOC(=O)C1C1CCCCC1 (configuration not stated),inactive
4,Cc1[nH]nc(-c2ccc(OCc3cnn(-c4ccccc4)c3)cc2O)c1Oc1ccc(Cl)cc1,inactive
5,CCC(C(=O)NC1CCCC1)N(C(=O)c1snc(C(N)=O)c1N)c1ccc2c(c1)OCCO2 (configuration not stated),inactive
6,O=c1[nH]c(NCCO)nnc1Cc1ccc(Cl)cc1,inactive
7,CC(C)CC(=O)NC(=S)NCc1ccccc1,inactive
8,O=C(NC(=S)Nc1ccc(Br)cc1F)C1CCCCC1,inactive
9,C/C(CC(=O)Nc1ccc(Cl)cc1)=N\NC(=O)C(=O)NCCO,inactive
10,O=C(COc1ccc2oc3c(c2c1)CCCC3)Nc1ccccn1,inactive
11,Cc1nc(/N=C(\N)NC(=O)NC2CCCCC2)nc2ccccc12,22.4 µM (active)
12,Cc1cc(Br)ccc1NC(=S)NC1CCCC1,inactive
13,CC12C=C(C=Cc3ccc(F)cc3)C(C)(C1)C(c1ccc(F)cc1)CC2=O (configuration not stated),inactive
14,CCOC(=O)N1CCN(C(=O)c2ccccc2N(Cc2ccccc2)S(=O)(=O)c2ccc(OC)cc2)CC1,7.08 µM (active)
15,O=C(NCc1ccc(Cl)cc1)C(=O)NCC1CCCN1S(=O)(=O)c1cccs1 (configuration not stated),inactive
16,Cc1cccc(N2CCN(C(=O)c3cc4c(=O)[nH]c5ccccc5c4n3C)CC2)c1C,inactive
17,COc1ccc(OCCNC(=O)c2cc(C3CC3)nc3c2cnn3C(C)C)cc1,inactive
18,O=C(Cc1ccccc1Cl)N1CCOCC1,inactive
19,CN(c1ccccc1)S(=O)(=O)c1cccc(NC(=O)Cc2c(F)cccc2Cl)c1,11.2 µM (active)
20,S=C(Nc1ccccc1)Nc1ccc2ccccc2c1,inactive
21,CCOc1ccc(NC(=O)CCc2c(C)nn(-c3ccc(N4CCCC4)nn3)c2C)cc1,inactive
22,COc1ccc(N2CCN(C(=O)CCNC(=O)c3ccc(Br)cc3)CC2)cc1,inactive

row,Compound,Potency
1,COc1ccc(C(=O)Nc2ccc(NC(=O)C(C)C)nc2)cc1,inactive
2,Cc1ccc(S(=O)(=O)NCCC(=O)OCC(=O)N(C)c2ccccc2)cc1,inactive
3,O=C(Nc1ccccc1)c1ccc2c(c1)OCCCO2,3.16 µM (active)
4,COc1ccc(C/C(N)=N/OC(=O)c2ccco2)cc1OC,inactive
5,CN(c1ccccc1)S(=O)(=O)c1cccc(NC(=O)Cc2ccc(Cl)cc2)c1,8.91 µM (active)
6,Oc1[nH]c2ccccc2c1N=Nc1c(F)c(F)c(F)c(F)c1F,inactive
7,CCOc1ccc(NC(=O)c2ncoc2-c2ccco2)cc1,inactive
8,O=C(c1ccc(F)c(S(=O)(=O)N2CCOCC2)c1)N(CCc1ccccc1)Cc1ccccc1,inactive
9,CCCCN1Cc2c(nc3cc(-c4ccccc4)[nH]n3c2=O)C1=O,inactive
10,CC1=NN(C(N)=S)C(=O)C1N=Nc1cc(Cl)ccc1Cl (configuration not stated),inactive
11,Nc1ccc(Oc2ccc(Cl)cc2)cc1,inactive
12,COC(=O)Cc1nc2c(N)nc(N)nc2[nH]c1=O,inactive
13,COC(=O)Cc1c(-c2[nH]c3ccccc3c2CC(=O)OC)[nH]c2ccccc12,inactive
14,CCOc1ccc(-c2nnc(-c3ccco3)o2)cc1,5.8 µM (active)
15,COc1ccc2c(c1)c(=Cc1ccc(N(C)C)cc1)c1cc(-c3ccccc3)[n+](C)n12,8.91 µM (active)
16,Cc1ccc(Nc2nnc(SCc3ccccc3)s2)cc1,inactive
17,CCN(C(=O)COC(=O)c1ccccc1O)c1cccc2ccccc12,inactive
18,CCOC(=O)C1CCCN(C(=O)c2sc3nc(C)nc(N4CCOCC4)c3c2C)C1 (configuration not stated),inactive
19,COc1ccc(CC(=O)NC(C)c2ccc(Cl)c(Cl)c2)cc1S(=O)(=O)N1CCOCC1 (configuration not stated),inactive
20,CC1CCN(C(=O)CCc2nnc3ccc(NCc4ccco4)nn23)CC1,inactive
21,O=C(c1cc(COc2cccc(C(F)(F)F)c2)on1)N1CCSCC1,inactive
22,CC(C)[C@H]1COCCS(=O)(=O)N1Cc1ccccc1-c1cccc2c1sc1ccccc12,inactive

row,Compound,Potency
1,CN(C)S(=O)(=O)c1cccc(NC(=O)COC(=O)C2(c3ccccc3F)CCCC2)c1,4.11 µM (active)
2,C/C(=N\NC(=O)Cc1ccc(Cl)cc1)c1ccccn1,8.2 µM (active)
3,CCOC(=O)C1=C(NC(=S)NC(=O)c2ccccc2)c2ccccc2CC1(C)C,1.41 µM (active)
4,Cc1cc(F)ccc1NC(=S)NCCc1ccccc1,inactive
5,C/C(=N\NC(=O)Cc1ccc(Br)cc1)c1cccnc1,inactive
6,COc1ccc(C(=O)Nc2ccccc2C(=O)N/N=C/c2ccccc2OC)cc1,inactive
7,COC(=O)c1sc(N2CCN(Cc3ccccc3)CC2)nc1N,inactive
8,COc1ccc(CNC(=O)CN2C(=O)c3ccccc3S2(=O)=O)cc1,inactive
9,CCOc1cc(N2CCOCC2)c(OCC)cc1NC(=O)c1cc(C)nc2ccccc12,inactive
10,Cc1ccc(NC(=O)N2CCC(c3nc4c(nnn4Cc4c(F)cccc4Cl)c(=O)[nH]3)CC2)cc1,inactive
11,Cc1ccc(S(=O)(=O)N2CCC(C(=O)N3CCCCCCC3)CC2)cc1,inactive
12,CC(C)Sc1nc(N)nc2c1ncn2C1OC(CO)C(O)C1O (configuration not stated),inactive
13,COc1ccc(C(=O)Nc2ccccc2C(=O)NCc2ccco2)cc1,inactive
14,COC(=O)CNC(=O)c1ccc(OC2CCN(C(=O)C3CC3)CC2)cc1,inactive
15,Cn1cccc1C(=O)OCC(=O)c1ccc(Br)s1,inactive
16,Cn1cc(S(=O)(=O)N2CCCCCC2)cc1C(=O)N1CCN(c2ccc(F)cc2)CC1,inactive
17,O=C(O)C(=Cc1ccccc1[N+](=O)[O-])c1ccccc1,inactive
18,NS(=O)(=O)c1ccc(NC(=O)COC(=O)C2(c3ccc(F)cc3)CCCC2)cc1,inactive
19,CCN(CC(=O)Nc1ccccc1OC)C(=O)CC1CC2CCC1C2 (configuration not stated),inactive
20,O=C(/C(=C/c1cccc(Cl)c1)c1nc2ccccc2[nH]1)c1ccccc1,10 µM (active)
21,Cc1cc(NC(=O)CCC(=O)N(CC(=O)NCC2CCCO2)c2ccccc2C)no1 (configuration not stated),inactive
22,CN(Cc1cnccn1)C(=O)c1cc(COc2cccc(C(F)(F)F)c2)on1,inactive

row,Compound,Potency
1,O=C(Nc1ccccc1F)c1cc(S(=O)(=O)N2CCCCC2)cs1,20.6 µM (active)
2,Cc1cccnc1CCNC(=O)C1CCC(=O)N(Cc2cccc(F)c2)C1 (configuration not stated),inactive
3,CCCCC(CCC(=O)Nc1ccc(C(=O)OCC)cc1)C(=O)O (configuration not stated),inactive
4,CC(C)(C)C(=O)COC(=O)c1cc(S(=O)(=O)N2CCCCC2)ccc1N1CCOCC1,inactive
5,CCC(CC)C(=O)N1CCc2cc(OC)c(OC)cc2C1COc1ccc(F)cc1 (configuration not stated),inactive
6,O=C(c1cn(-c2ccccc2)nc1-c1cc2ccccc2oc1=O)N1CCOCC1,inactive
7,CC(C)Oc1ccc(NC(=O)c2cc3ccccc3o2)cc1,inactive
8,Fc1ccc(N2CCN(Cc3ccc4c(c3)OCO4)CC2)cc1,inactive
9,NS(=O)(=O)c1ccc(CNC(=O)c2cccc(S(=O)(=O)N3CCc4ccccc43)c2)cc1,inactive
10,COc1cc(N)c(Cl)cc1C(=O)OCC(=O)c1ccc2c(c1)NC(=O)CO2,inactive
11,Cc1ccc(NC(=S)N(CCN(C)C)Cc2cccs2)cc1C,6.31 µM (active)
12,COc1ccc(/C=C(\NC(=O)c2ccc(OCC(C)C)cc2)C(=O)OCc2ccco2)cc1,12.6 µM (active)
13,c1ccc(C(=NNc2nc3ccccc3s2)c2ccccn2)cc1,12.6 µM (active)
14,S=C(NCC1COc2ccccc2O1)Nc1ccc(Br)cc1 (configuration not stated),inactive
15,O=C(COc1ccccc1F)Nc1nc(-c2ccccn2)cs1,inactive
16,O=C(c1cc(C(=O)N2CCN(c3ccc(F)cc3)CC2)cc([N+](=O)[O-])c1)N1CCN(c2ccc(F)cc2)CC1,inactive
17,Cc1oc2ncnc(N3CCCCC3)c2c1C(=O)N1CCN(c2cccc(Cl)c2)CC1,inactive
18,COCCn1c(SC(C)C(=O)NC2CC2)nnc1-c1cccc(C)c1 (configuration not stated),inactive
19,O=C(NCCCN1CCCC1=O)C(=O)NCC1OCCN1S(=O)(=O)c1ccc(Br)cc1 (configuration not stated),inactive
20,O=C(Nc1ccc2c(c1)OCCO2)c1ccc(Cl)c(S(=O)(=O)N2CCCCC2)c1,20.6 µM (active)
21,O=C(Nc1ccn(Cc2ccccc2F)n1)c1ccc(COc2ccc(Cl)cc2Cl)o1,10 µM (active)
